Data from PubChem BioAssay (NCATS).
Records with an inconclusive call do not appear. The source made the active and inactive calls. Calls follow the shape of the dose curve; as a rule, active = well fitted curve in the direction sought with a large enough effect; inconclusive = small, poorly fitted or top-dose-only effect, or another doubt; inactive = no such curve, though single readings can be large; an effect the other way counts as inactive or inconclusive.

How the values were obtained:
HaCat [1] = assay: Cytotoxic Profiling of Annotated Libraries Using Quantitative High-Throughput Screening (AID 1296008); settings: Five cell lines viability, CellTiter-Glo ATP luminescence, 48-72 h; max response: hits give low values; also: nearly all actives have a fitted effect of over 60% in size; as to max response: % is scaled to controls: 0 for no effect and ±100 for the full control effect
Method in brief: (§1)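 Cells exposed to compounds for 48 or 72 hr at 37 degrees Celsius. Viability read as ATP-coupled luminescence with CellTiter-Glo after 10 min at room temperature.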

KB-3-1 = assay: as above; settings: Five cell lines viability, CellTiter-Glo ATP luminescence, 48-72 h; max response: hits give low values
Method in brief: as §1

HACAT [2] = assay: qHTS assay to identify novel small-molecules to repurpose for Merkel cell carcinoma treatment (AID 1296009); settings: MCC and control cell lines, CellTiter-Glo viability, 72 h; at 44.8 µM (top of the series) unless noted; also: nearly all actives have a fitted effect of over 60% in size
Method in brief: (§2)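 Dose-response viability screen; 72 hr exposure at 37 degree celsius; CellTiter-Glo added, 10 min room temperature, luminescence read; RLUs scaled between no-cell and DMSO wells.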

C33A = assay: Primary qHTS to identify gynecologic anti-cancer compounds using libraries of approved drugs and bioactive compounds (AID 1345084); settings: Gynecologic cancer cell panel viability, ATPlite luminescence, 48 h; series mostly up to 57.5 µM; also: nearly all actives have a fitted effect of over 55% in size
Method in brief: (§3)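 Cells, 1,000 per well, plated 16 h, then exposed 48 h at 37 C to compounds. Viability by ATPlite luminescence after 15 min at room temperature.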

CAOV3 = assay: as above; settings: Gynecologic cancer cell panel viability, ATPlite luminescence, 48 h; series mostly up to 57.5 µM
Method in brief: as §3

CASKI = assay: as above; settings: Gynecologic cancer cell panel viability, ATPlite luminescence, 48 h; series mostly up to 57.5 µM
Method in brief: as §3

HeLa = assay: as above; settings: Gynecologic cancer cell panel viability, ATPlite luminescence, 48 h; series mostly up to 57.5 µM
Method in brief: as §3

Hek293T [3] = assay: as above; settings: Gynecologic cancer cell panel viability, ATPlite luminescence, 48 h, control line for the selectivity index; series mostly up to 57.5 µM
Method in brief: as §3

OV90 = assay: as above; settings: Gynecologic cancer cell panel viability, ATPlite luminescence, 48 h; series mostly up to 57.5 µM
Method in brief: as §3

Es-2 = assay: as above; settings: Gynecologic cancer cell panel viability, ATPlite luminescence, 48 h; series mostly up to 57.5 µM
Method in brief: as §3

JEG-3 = assay: as above; settings: Gynecologic cancer cell panel viability, ATPlite luminescence, 48 h; series mostly up to 57.5 µM
Method in brief: as §3

NIH3T3 = assay: Cytotoxic Profiling of Annotated Libraries Using Quantitative High-Throughput Screening (AID 1296008); settings: Five cell lines viability, CellTiter-Glo ATP luminescence, 48-72 h; max response: hits give low values; also: nearly all actives have a fitted effect of over 60% in size; as to max response: % is scaled to controls: 0 for no effect and ±100 for the full control effect
Method in brief: as §1

HEK293T [4] = assay: qHTS assay to identify novel small-molecules to repurpose for Merkel cell carcinoma treatment (AID 1296009); settings: MCC and control cell lines, CellTiter-Glo viability, 72 h; also: nearly all actives have a fitted effect of over 60% in size
Method in brief: as §2
Potency is read from the fitted curve at half-maximal effect.

C=C(C(=O)O[C@H]1C/C(C)=C/CC/C(CO)=C/[C@H]2OC(=O)C(=C)[C@H]12)C(O)CO (some centres not stated)
inactive: outcome (HaCat [1]) | max response (KB-3-1) -10.8% | outcome (HACAT [2]) | Potency (C33A) | Potency (CAOV3) | Potency (CASKI) | Potency (HeLa) | Potency (Hek293T [3]) | Potency (OV90)

COc1ccc(C2=NC(c3ccc(Cl)cc3)C(c3ccc(Cl)cc3)N2C(=O)N2CCNC(=O)C2)c(OC(C)C)c1 (configuration not stated)
inactive: outcome (HaCat [1]) | outcome (KB-3-1) | outcome (HACAT [2]) | Potency (C33A) | Potency (CAOV3) | Potency (CASKI) | Potency (Es-2) | Potency (HeLa) | Potency (Hek293T [3]) | Potency (JEG-3) | Potency (OV90)

Cn1c(CO)c(-c2ccccc2)c2cc([N+](=O)[O-])ccc21
inactive: max response (HaCat [1]) -23.7% | max response (KB-3-1) -20.1% | max response (NIH3T3) -3.34% | Potency (C33A) | Potency (CASKI) | Potency (Es-2) | Potency (Hek293T [3]) | Potency (JEG-3) | Potency (OV90)

C=C1CC[C@@H]2[C@](C)(CO)[C@H](O)CC[C@@]2(C)[C@@H]1C/C=C1/C(=O)OCC1OC(=O)/C(=C/CO)C(O)C[C@@H]1C(=C)CC[C@@H]2[C@](C)(CO)[C@H](O)CC[C@]21C (some centres not stated)
inactive: outcome (HaCat [1]) | outcome (KB-3-1) | outcome (HACAT [2]) inactive [at 17.4 µM] | Potency (C33A) | Potency (CAOV3) | Potency (CASKI) | Potency (Es-2) | Potency (HeLa) | Potency (Hek293T [3]) | Potency (JEG-3) | Potency (OV90)

COc1ccc(-c2csc(NC(=O)[C@H]3CCCCN3S(=O)(=O)c3ccc(C)cc3)n2)cc1
inactive: outcome (HaCat [1]) | max response (KB-3-1) -25.1% | outcome (HACAT [2]) | Potency (C33A) | Potency (CAOV3) | Potency (CASKI) | Potency (Es-2) | Potency (HeLa) | Potency (Hek293T [3]) | Potency (JEG-3) | Potency (OV90)

O=C(CCl)Nc1cccc(NC2=NS(=O)(=O)c3ccccc32)c1
active: Potency (KB-3-1) 14.6 µM
inactive: outcome (HaCat [1]) | outcome (HACAT [2]) | Potency (Es-2) | Potency (JEG-3) | Potency (OV90)

CCOc1ccc(-n2c(C(C)N(Cc3cccnc3)C(=O)Cc3ccc(F)c(C(F)(F)F)c3)nc3ncccc3c2=O)cc1 (configuration not stated)
inactive: max response (HaCat [1]) -10.9% | outcome (KB-3-1) | max response (NIH3T3) 2.59% | Potency (C33A) | Potency (CASKI) | Potency (Es-2) | Potency (HeLa) | Potency (Hek293T [3]) | Potency (JEG-3) | Potency (OV90)

COc1ccc(S(=O)(=O)n2cnc3cc(C)c(C)cc32)cc1
inactive: max response (HaCat [1]) -14.6% | max response (KB-3-1) -13.8% | Potency (C33A) | Potency (CAOV3) | Potency (CASKI) | Potency (Es-2) | Potency (HeLa) | Potency (Hek293T [3]) | Potency (JEG-3) | Potency (OV90)

CCCCNc1ncc2c(-c3ccc(S(=O)(=O)N4CCOCC4)cc3)nn(C3CCC(O)CC3)c2n1 (configuration not stated)
inactive: Potency (JEG-3)
active: Potency (HaCat [1]) 6.51 µM | Potency (KB-3-1) 11.6 µM | Potency (NIH3T3) 7.31 µM | Potency (CAOV3) 7.94 µM | Potency (HeLa) 10 µM

C[C@@H]1O[C@@H](O[C@H]2[C@@H]3C=CO[C@@H](O[C@@H]4O[C@H](CO)[C@@H](O)[C@H](O)[C@H]4O)[C@@H]3[C@@]3(CO)O[C@@H]23)[C@H](O)[C@H](OC(=O)/C=C/c2ccccc2)[C@H]1O
inactive: outcome (HaCat [1]) | outcome (KB-3-1) | outcome (HACAT [2]) inactive [at 17.4 µM] | Potency (C33A) | Potency (CAOV3) | Potency (CASKI) | Potency (Es-2) | Potency (HeLa) | Potency (Hek293T [3]) | Potency (JEG-3) | Potency (OV90)

COc1ccc2[nH]c(=O)c3c(c2c1)OC(C)(C)C=C3
inactive: max response (HaCat [1]) -2% | outcome (KB-3-1) | Potency (C33A) | Potency (CAOV3) | Potency (CASKI) | Potency (Es-2) | Potency (HeLa) | Potency (JEG-3) | Potency (OV90)

COc1cc(F)c(F)c(Nc2ccc(I)cc2F)c1NS(=O)(=O)C1(CC(O)CO)CC1 (configuration not stated)
active: Potency (HaCat [1]) 14.6 µM | Potency (NIH3T3) 5.17 µM
inactive: max response (KB-3-1) -14.8% | Potency (C33A) | Potency (CASKI) | Potency (HeLa) | Potency (Hek293T [3]) | Potency (JEG-3)

CC(C)c1ccc(-c2cc(=O)c3ccccc3o2)cc1
active: Potency (C33A) 11.2 µM | Potency (JEG-3) 8.91 µM
inactive: max response (HaCat [1]) -4.45% | max response (KB-3-1) -3.41% | max response (NIH3T3) -24.9% | Potency (CASKI)

CC1CCC(=O)CC(SCC(O)C(=O)O)CCC(=O)O1 (configuration not stated)
inactive: max response (HaCat [1]) -8.22% | max response (KB-3-1) -25.6% | max response (NIH3T3) -15.1% | Potency (C33A) | Potency (CASKI) | Potency (Es-2) | Potency (HeLa) | Potency (Hek293T [3]) | Potency (JEG-3) | Potency (OV90)

C[C@@H]1CCCN1CCc1cc2cc(-c3ccc(C#N)cc3)ccc2o1
inactive: max response (HaCat [1]) -29.3% | max response (KB-3-1) -23.6% | Potency (C33A) | Potency (CAOV3) | Potency (CASKI) | Potency (Es-2) | Potency (HeLa) | Potency (JEG-3)

C=C1C(=O)O[C@@H]2/C=C(\C)CC/C=C(\C)CC[C@@H]12
inactive: outcome (HaCat [1]) | max response (KB-3-1) -12.1% | outcome (HACAT [2]) | Potency (C33A) | Potency (CAOV3) | Potency (CASKI) | Potency (Es-2) | Potency (HeLa) | Potency (Hek293T [3]) | Potency (OV90)

O=C(NCCCCCCCCNC(=O)C(Cl)Cl)C(Cl)Cl
inactive: max response (HaCat [1]) -4.24% | max response (KB-3-1) -9.66% | max response (NIH3T3) -14.9% | Potency (C33A) | Potency (Es-2) | Potency (HeLa) | Potency (Hek293T [3]) | Potency (JEG-3)

NS(=O)(=O)Nc1ncnc(OCCOc2ncc(Br)cn2)c1-c1ccc(Br)cc1
inactive: max response (HaCat [1]) -23.8% | max response (KB-3-1) 6.63% | max response (NIH3T3) -5.35% | Potency (C33A) | Potency (CASKI) | Potency (Es-2) | Potency (HeLa) | Potency (Hek293T [3]) | Potency (JEG-3) | Potency (OV90)

C=C1CC[C@@H](O)[C@]2(C)C[C@H]3OC(=O)C(=C)[C@H]3CC12 (some centres not stated)
inactive: outcome (HaCat [1]) | max response (KB-3-1) 1.13% | outcome (HACAT [2]) | Potency (C33A) | Potency (CASKI) | Potency (Es-2) | Potency (HeLa) | Potency (JEG-3) | Potency (OV90)

C=C1C(=O)O[C@@H]2/C=C(\CO)CC/C=C(/C=O)C[C@H](O)[C@@H]12
inactive: max response (HaCat [1]) -0.314% | outcome (KB-3-1) | Potency (C33A) | Potency (CASKI) | Potency (HeLa) | Potency (JEG-3) | Potency (OV90)
active: Potency (HEK293T [4]) 18.4 µM

C/C=C(\C)[C@@H]1C(C)=C[C@@H]2[C@H]([C@@H]1/C=C/C=C/C(=O)O)[C@@H](C)CC[C@@H]2O
inactive: outcome (HaCat [1]) | outcome (HACAT [2]) | Potency (C33A)
active: Potency (KB-3-1) 8.05 µM

C=C1C(=O)OC2/C=C(\CO)CC/C=C(\C=O)C(OC)C(OC(=O)C(C)CC)C12 (configuration not stated)
inactive: max response (HaCat [1]) -18% | outcome (KB-3-1) | Potency (C33A) | Potency (CAOV3) | Potency (CASKI) | Potency (Es-2) | Potency (HeLa) | Potency (Hek293T [3]) | Potency (JEG-3) | Potency (OV90)

CC[C@H]1OC(=O)[C@H](C)[C@@H](O[C@H]2C[C@@](C)(OC)[C@@H](O)[C@H](C)O2)[C@H](C)[C@@H](O[C@H]2O[C@H](C)C[C@H](N(C)C)[C@H]2O)[C@](C)(O)C[C@@H](C)C(=O)[C@H](C)[C@@H](O)[C@]1(C)O
inactive: outcome (HaCat [1]) | max response (KB-3-1) 8.4% | outcome (HACAT [2]) inactive [at 17.4 µM] | Potency (C33A) | Potency (CAOV3) | Potency (CASKI) | Potency (Es-2) | Potency (HeLa) | Potency (Hek293T [3]) | Potency (JEG-3) | Potency (OV90)

C/C=C\NC(=O)C1NC(=O)C(CC(N)=O)NC(=O)C(NC(=O)C(=O)C(C)CC)Cc2ccc(O)c(c2)-c2cccc3c2NC(=O)C3(O)C1O (configuration not stated)
inactive: outcome (HaCat [1]) | max response (NIH3T3) -19% | outcome (HACAT [2]) inactive [at 17.4 µM] | Potency (C33A) | Potency (CASKI) | Potency (Es-2) | Potency (HeLa) | Potency (Hek293T [3]) | Potency (JEG-3) | Potency (OV90)

C/C=C/C=C/c1cc2c(C=O)c(O)c(CC=C(C)C)cc2o1
inactive: outcome (HaCat [1]) | max response (NIH3T3) 1.86% | outcome (HACAT [2]) | Potency (C33A) | Potency (CAOV3) | Potency (CASKI) | Potency (Es-2) | Potency (HeLa) | Potency (Hek293T [3]) | Potency (JEG-3) | Potency (OV90)

O=C(Nc1ccccc1)N1CCN(c2nc(-c3ccccc3)ns2)CC1
inactive: outcome (HaCat [1]) | max response (NIH3T3) -11.1% | outcome (HACAT [2]) | Potency (C33A) | Potency (CAOV3) | Potency (CASKI) | Potency (Es-2) | Potency (HeLa) | Potency (Hek293T [3]) | Potency (JEG-3) | Potency (OV90)
